Among the data in PubChem BioAssay AID2355 (The Scripps Research Institute Molecular Screening Center, 2010) are inhibition values, retold here.

This experiment deals with Serine/threonine-protein phosphatase PP1-alpha catalytic subunit (Homo sapiens) (UniProt P62136). The experiment can be described thus: PP1 phosphatase inhibitors, counter-screen for PP5 inhibitor project, biochemical, fluorescence, triplicate (AID 2355). The note with it: PP1 enzyme, fluorescent phosphatase substrate; at 6.7 µM; stronger effect = higher value.
Serine/threonine-protein phosphatase PP1-alpha catalytic subunit (Homo sapiens), sequence (P62136 whole entry, looked up): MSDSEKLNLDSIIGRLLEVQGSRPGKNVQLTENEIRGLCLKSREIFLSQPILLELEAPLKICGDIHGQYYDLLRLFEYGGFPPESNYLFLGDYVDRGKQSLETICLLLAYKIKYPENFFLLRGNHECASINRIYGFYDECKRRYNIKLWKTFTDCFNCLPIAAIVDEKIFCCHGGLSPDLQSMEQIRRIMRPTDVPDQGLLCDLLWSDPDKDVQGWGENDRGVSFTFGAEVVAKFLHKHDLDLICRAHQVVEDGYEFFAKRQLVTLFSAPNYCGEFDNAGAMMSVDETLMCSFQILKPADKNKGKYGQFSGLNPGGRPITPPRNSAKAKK

A word on the inhibition: it is the change of the read-out against control, counted positive when it falls.

Some of the results follow. A number with no mark means an inactive call. Activity calls are given as the source filed them. Rule as the data show it: active = inhibition above about 16%; inactive = the rest.

As to `CN(c1ccccc1)S(=O)(=O)c1ccc(NC(=O)COc2ccccc2)cc1`, the inhibition was 3.34%. For `Cc1nc(NC(CC(C)C)C(=O)O)c2nc(C)oc2n1` (stereo not drawn) the value was -4.44%; for `O=C(O)c1n[nH]nc1-c1ccccc1`, 0.18%; for `O=[N+]([O-])c1cccc2ncccc12`, -2.99%.

Regarding `CNC(=S)NNC(=O)c1oc2nc(-c3ccccc3)cc(-c3ccco3)c2c1N`, the inhibition was -1.11%.

For the compound `CCOC(=O)Nc1ccc2c(c1)N(C(=O)CN1CCN3CCCC3C1)c1ccccc1CC2` (stereo not drawn), the inhibition is -7%. Turning to `O=c1ccc2c(-c3ccccc3S(=O)(=O)O)c3ccc(O)c(O)c3oc-2c1O`, the inhibition was 5.34%. Regarding `N#Cc1c(N2CCCCC2)nc(N)c2c(N)nc(SCC(=O)O)cc12`, the inhibition was 3.99%.

As for `CN(C)c1nc(N)nc(CSc2nnnn2-c2cccc3ccccc23)n1`, the inhibition was -1.14%. In the case of `COCCN1C=C2C(=O)C(C)(OC(=O)C3CCCC3)C(=O)C=C2C=C1c1ccsc1` (stereo not drawn), the inhibition is 16.6% (active). For `Cc1nnc(SCc2nc3ccccc3nc2C)s1` the value was -2.74%; for `COc1cc(/C=C2/SC(=S)N(Cc3ccccc3)C2=O)cc(OC)c1O`, 2.23%; for `COc1ccc(OC)c(C(=O)c2ccc(C(=O)O)cc2)c1`, -5.81%. The value for `C[C@@]12C(=O)N(c3cccc(Br)c3)C(=O)N1[C@H](c1ccc(Cl)cc1)[C@@H]1C(=O)N(C3CCCCC3)C(=O)[C@@H]12` was 6.16%; that for `Cc1sc(NC(=O)C2C3CCC(O3)C2C(=O)O)c(C(=O)OC(C)C)c1-c1ccc(Cl)cc1` (stereo not drawn) was 9.97%. With `O=C(C1=C[C@H](c2ccc(C(F)(F)F)cc2)C[C@H](OCc2ccc(CO)cc2)O1)N1CCN(Cc2ccccc2)CC1`, the inhibition was 3.55%. On to `CCN1CCN(CCNC(=O)c2ccc(/C=C3/Sc4ccccc4N(Cc4cccc(C)c4)C3=O)cc2)CC1`, for which the inhibition is -16%. For `COc1cc(C(F)(F)F)c(C(=O)N(C)c2ccc(Cl)cc2)cn1` the value was 0.28%.
